Measurements published in PubChem BioAssay AID743287 (Broad Institute, 2014).
Values joined by “and” are separate entries in the source; they are usually repeats but may differ in a detail not shown here. Identical values can stand only once. About 2,300 (0.62%) of roughly 370,000 compounds were called active.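 The calls were made as follows: active = lowest replicate activation of at least 40%, so every replicate reaches that level; inactive = the rest.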 The sample as a whole holds a higher share of actives than the screen did.

Assay: primary screen for activators of insulin secretion dependent on glucose, INS-1E cells, GLuc reporter luminescence (AID 743287);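 also: 0% = median of neutral control wells and 100% = median of IBMX positive control wells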
Settings: INS-1E GLuc reporter insulin secretion, 2-3 h, at 16.6 µM, stronger effect = higher value

activation, active:
COc1cccc2cc(-c3cc(=O)oc4cc(C)c(O)cc34)oc12 78.5%, Cc1cccc(-c2ccc(C3[C@@H]4CN(C(=O)Nc5ccc(C(F)(F)F)cc5)C[C@H]3N4)cc2)c1 (some centres not stated) 763%, CCn1c(SCC(=O)Nc2cccc(F)c2)nnc1-c1cc2cc(Br)ccc2o1 85.4%, Brc1ccccc1/C=N/Nc1nc2ccccc2o1 46.6%, CC(C)C(C(=O)NCc1ccco1)N(CC1CCCO1)C(=O)CNS(=O)(=O)c1ccc(F)cc1 (configuration not stated) 47.3%, O=C(COC(=O)c1cccc(Br)c1)Nc1cccc2c1C(=O)c1ccccc1C2=O 98%, CCOc1ccc(C(C)=O)cc1COC(=O)CN1C(=O)NC2(CCCC2)C1=O 241%, C=CS(=O)c1sc(Cl)c(N2CCOCC2)c1[N+](=O)[O-] (configuration not stated) 99.9%, COc1cc(/C=N/NC(=O)Nc2ccccc2)ccc1OCCOc1ccccc1C 169%, O=C(CSc1nc(C2CC2)nc2ccccc12)Nc1ccc2c(c1)OCCO2 43.1%, COc1ccc2oc(=O)c(C(=O)NCc3ccccn3)cc2c1 70.8%, Cc1ccc2nc(CN(C)C(=O)[C@@H](Cc3ccccc3)NC(=O)[C@H]3O[C@@H](n4ccc(=O)[nH]c4=O)[C@H](O)[C@@H]3O)[nH]c2c1 42.3%, CC(C)(C(=O)N1CCC1(C)C(=O)NS(=O)(=O)c1ccc(Br)cc1)c1ccccc1 (configuration not stated) 41.5%, CCOC(=O)C1(Cc2cccc(OC)c2)CCCN(C(=O)CCSC)C1 (configuration not stated) 51.6%, O=C(O)CCCCCCCCCC[n+]1ccccc1 91.6%

activation, inactive:
COc1ccc(-c2cc(NC=O)c3ncc(-c4ccccc4)n3c2)cc1OC 2.43%, O=C(NCCS(=O)(=O)NCc1ccc(Cl)cc1)c1ccccc1 18.7%, COc1ccc(/C=C/C2=CC(C)(C)NC(=S)N2)c(OC)c1 -2.56%, O=C(NCC1CCCCC1)c1cc(S(=O)(=O)N2CCCCC2)ccc1N1CCOCC1 -3.7%, Cc1ccc(CNC(=O)c2ccccc2CCc2ccccc2)cc1 -27.9%, C[C@@H]1CN([C@@H](C)CO)C(=O)CCCn2cc(nn2)CO[C@@H]1CN(C)S(=O)(=O)c1ccccc1C#N 4.61%, CCN(CCO)C(=S)Nc1cc(C(=O)OC)ccc1C(=O)OC 18%, CCOc1ccc(CCNC(=O)COC(=O)C2CCN(S(=O)(=O)c3ccccc3)CC2)cc1OCC 22%, COc1cccc(C#Cc2cnc3c(c2)C(=O)N([C@H](C)CO)C[C@@H](C)[C@@H](CN(C)C(=O)C2CCC2)O3)c1 -5.49%, CNC[C@@H]1Oc2cc(-c3ccccc3OC)ccc2S(=O)(=O)N([C@H](C)CO)C[C@H]1C 5.62%, CC(C)NC(=O)N1CCCCN2[C@H](CO)[C@@H](c3ccc(Br)cc3)[C@H]2C1 1.31%, CO[C@H]1CN(C)C(=O)c2cc(NS(=O)(=O)c3ccccc3C)ccc2OC[C@@H](C)NC[C@@H]1C 2.17%, CN(C)C(=O)c1ccc(-c2ccc(C3[C@@H]4CN(C(=O)Nc5ccccc5)C[C@H]3N4)cc2)cc1 (some centres not stated) -5.33%, CC(C)CC#Cc1ccc2c(c1)O[C@H](CN(C)Cc1cccnc1)[C@H](C)CN([C@@H](C)CO)S2(=O)=O -26.2%, C[C@H](CO)N1C[C@H](C)[C@@H](CN(C)Cc2ccccc2)Oc2c(NC(=O)CCCCCC(=O)Nc3ccccc3N)cccc2C1=O -7.28%, O=C(C[C@H]1C[C@H]2c3cc(NC(=O)NC4CCCC4)ccc3O[C@H]2[C@@H](CO)O1)NCc1ccc(-c2ccccc2)cc1 -0.703%, Cc1onc(-c2c(F)cccc2Cl)c1C(=O)Nc1cccc(S(=O)(=O)N2CCCCC2)c1 -9.79%, COc1ccc(CCNC(=O)CCn2c(=O)oc3ccccc32)cc1OC 49.9%, CC(=O)N1[C@H](CN(C)S(=O)(=O)c2ccccc2)[C@H](c2ccccc2)[C@@H]1CO 2.97%, CCCCOC(=O)c1ccc(NC(c2ccc(C)cc2)P(=O)(OC)OC)cc1 (configuration not stated) -63.4%, O=C(CCN1C(=O)C2C3C=CC(C3)C2C1=O)Nc1ccccc1F (configuration not stated) 3.2%, O=C(NCC[C@@H]1CC[C@H](NC(=O)C2CCCCC2)[C@@H](CO)O1)Nc1ccc(Cl)cc1 -11.1%, C[C@@H]1CN([C@H](C)CO)C(=O)c2cc(NS(=O)(=O)c3ccc(F)cc3)ccc2O[C@@H]1CN(C)S(C)(=O)=O 12.8%, COc1ccc2c3c([nH]c2c1)[C@H](CO)N(S(=O)(=O)c1cn(C)cn1)CC31CCN(CC2CC2)CC1 15.9%, N#Cc1ccc(-c2ccc([C@@H]3[C@H]4CNC[C@@H]3N4Cc3ccc4c(c3)OCO4)cc2)cc1 3.4%, CC(C)C#Cc1ccc2c(c1)O[C@H](CN(C)CC1CCOCC1)[C@@H](C)CN([C@H](C)CO)S2(=O)=O -18.8%, COc1ccc(CNC(=O)COC(=O)c2ccc(C)c(S(=O)(=O)N3CCOCC3)c2)cc1OC 16.8%, CNC[C@H]1Oc2ccc(NS(=O)(=O)c3ccccc3)cc2CC(=O)N([C@H](C)CO)C[C@@H]1C 3.16%, CN1c2ccc(-c3ccc(F)cc3)cc2[C@@H]2[C@@H](CCN2C(=O)c2cccnc2)[C@H]1CO 18.2%, C[C@@H]1CN([C@@H](C)CO)S(=O)(=O)c2ccc(Br)cc2O[C@@H]1CN(C)C(=O)CN(C)C 21.4%, O=C(Nc1cc(F)ccc1F)N1CC(=O)N2[C@H](CO)[C@@H](c3ccc(-c4cccnc4)cc3)[C@@H]2C1 13.1%, Nc1[nH]c(C(=O)c2ccccc2)c(-c2ccc(Br)cc2)c1C(=O)NC1CC1 2.55%, CN(C)CCCNC(=O)C[C@H]1CC[C@H]2[C@@H](COC[C@H](O)CN2CC2CCCCC2)O1 1.49%, O=C(Nc1ccc(C(F)(F)F)cc1)N1[C@@H]2CNC[C@H]1C2c1ccc(-c2ccncc2)cc1 (some centres not stated) 3.37% and 12.2%, COCC(=O)N(C)C[C@@H]1Oc2cc(C#CC3CC3)ccc2S(=O)(=O)N([C@H](C)CO)C[C@H]1C 5.41%, COc1cccc(S(=O)(=O)N2[C@@H]3CNC[C@H]2C3c2ccc(-c3cccc(C(=O)N(C)C)c3)cc2)c1 (some centres not stated) 11.3% and 0.645%, Cc1ccc2c(Cl)c(C(=O)Nc3nn[nH]n3)sc2c1 -4.19%, S=C(Cc1ccc(Cl)cc1)N1CCOCC1 9.43%, COc1ccc(S(=O)(=O)N2CCOCC2)cc1NC(=O)CSc1ncnc2ccccc12 14.3%, COc1cccc(C#Cc2ccc([C@@H]3[C@H]4CN(C(=O)Cc5ccccc5)CC(=O)N4[C@H]3CO)cc2)c1 6.19%, C[C@H](O)C#Cc1cnc2c(c1)C(=O)N([C@@H](C)CO)C[C@H](C)[C@H](CN(C)C(=O)c1ccccc1)O2 11.8%, COc1cccc(NC(=O)N[C@H]2C=C[C@@H](CC(=O)Nc3ccc(-c4ccccc4)cc3)O[C@@H]2CO)c1 58.9%, COc1ccccc1NC(=O)N1CCCCN2[C@@H](CO)[C@@H](c3ccc(C#Cc4ccccc4)cc3)[C@@H]2C1 -22.8%, NC(=O)COc1ccccc1C(=O)NC12CC3CC(CC(C3)C1)C2 17.8%, COc1ccc(NC(=O)Nc2ccc3c(c2)C(=O)N([C@@H](C)CO)C[C@@H](C)[C@@H](CN(C)C(=O)Nc2ccc(F)cc2)OCCCC[C@@H](C)O3)cc1 -7.03%, CC(=O)N1CCc2c(sc(NC(=O)CCS(=O)(=O)c3ccc(C)cc3)c2C(N)=O)C1 4.75%, COc1ccc2c3c(n(C)c2c1)[C@H](CO)N(C(=O)c1ccncc1)CC31CCN(CC2CC2)CC1 14.2%, N#Cc1ccc(OCCCN2CCC(C(O)(c3ccccc3)c3ccccc3)CC2)c(F)c1 -32.8%, CCc1nc2c(OCc3ccccc3)cccn2c1N(C)C(=O)c1ccco1 17.3%, COCCCNC(=O)CCc1nc2cccnc2n1Cc1ccc(OC)cc1 10.4%, COc1ccc(NC(=O)N(C)C[C@@H]2Oc3c(NS(=O)(=O)c4cn(C)cn4)cccc3C(=O)N([C@H](C)CO)C[C@@H]2C)cc1 8.28%, C=CCOc1ccc(/C=N/NC(=O)C(C)Sc2ccccn2)cc1OCC (configuration not stated) 26.6%, O=C(N[C@H](Cc1ccccc1)C(=O)N1CCCN(Cc2cccs2)CC1)[C@H]1O[C@@H](n2ccc(=O)[nH]c2=O)[C@H](O)[C@@H]1O 13%, COc1ccc(C#Cc2cnc3c(c2)C(=O)N([C@H](C)CO)C[C@@H](C)[C@H](CN(C)C(=O)Nc2cccc(OC)c2)O3)cc1 6.97%, CCCNC(=O)N1CC2(CN(C(=O)C3CCCCC3)C2)c2c([nH]c3cc(OC)ccc23)[C@@H]1CO 13.6%, CCOC(=O)c1sc2nc(C)nc(Nc3ccc(OC)c(OC)c3)c2c1C 15.4%, COc1ccc(C(=O)OCC(=O)Nc2cc(C)on2)cc1F 12.4%, COCC(=O)Nc1ccc2c(c1)OC[C@H](C)NC[C@@H](C)[C@H](OC)CN(C)C2=O -5.25%, C[C@@H]1CN([C@H](C)CO)C(=O)c2cccc(NS(=O)(=O)c3cn(C)cn3)c2O[C@H]1CN(C)S(=O)(=O)c1ccc(Cl)cc1 12%, COc1ccc(CN(C)C(=O)Cc2ccsc2)c(OC)c1OC -7.45%, C[C@H]1CCCCO[C@@H](CN(C)Cc2ccc3c(c2)OCO3)[C@@H](C)CN([C@@H](C)CO)C(=O)c2cc(NS(=O)(=O)c3ccc(F)cc3)ccc2O1 -26%, C[C@@H]1CCCCO[C@@H](CN(C)Cc2ccc(C(=O)Nc3ccccc3N)cc2)[C@H](C)CN([C@H](C)CO)C(=O)c2cc(N(C)C)ccc2O1 4.89%
